This is a sample that favours compounds with a hit; in the whole collection about 6.5% have one here.
NADH coupling = inhibition of NAD/NADH coupling enzymes, library profiling; coupled PK/LDH NADH assays, four targets; IC50, µM (doses to about 10 µM), without a hit: at the highest dose inhibition; 65,000 compounds, 0.02% hits; AID 774;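 active means single-dose screening hits from any of four coupled enzyme assays that gave an IC50 when retested across doses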;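 further: the DPM-DC format reads NADH fluorescence rather than 340 nm absorbance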
DPM-DC inhibit = S. pneumoniae DPM-DC inhibition; 65,000 compounds, 0.49% hits; purified DPM-DC, PK/LDH coupled NADH fluorescence; AID 556; calls only at 10 µM;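 active means the 320 compounds with the highest percent inhibition in the single-dose primary screen, excluding strongly autofluorescent ones, cut at about 32% in these data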;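 further: kinetic rate of NADH fluorescence loss reporting ADP formed by the decarboxylase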
Spn MK inh = S. pneumoniae mevalonate kinase inhibition; inhibition, % at 10 µM; purified MK, PK/LDH-coupled NADH absorbance 340 nm; 65,000 compounds, 0.48% hits;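 active means ranked among the strongest by inhibition in the single 10 µM screen, a fixed top-ranked set picked for dose follow-up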
PMK inhibit = blocks S. pneumoniae phosphomevalonate kinase. 65,000 compounds, 0.49% hits. inhibition, % at 10 µM. purified PMK, PK/LDH-coupled NADH absorbance 340 nm;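 active means top-ranked compounds by inhibition in the single 10 µM screen, taking a fixed number of the strongest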;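 further: 0% = full reaction with DMSO carrier and 100% = background rate without enzyme reaction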
Autofluor 339 = intrinsic fluorescence of library compounds, ex339/em460 – biochemical, MLSMR library, data from DPM-DC assay, artefact control, profiling panel; fluorescence fold increase at 10 µM; AID 709; compound autofluorescence, ex339/em460 nm, NADH buffer; stronger effect = higher value; 1 = no-compound wells, NADH background; 65,000 compounds, 5.5% hits;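 active means at 10 µM, mean starting fluorescence two-fold or more over control wells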;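 further: signal is the first read of a kinetic run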
Abs 340nm = compounds absorbing at 340 nm | compound absorbance at 340 nm, fold over control | fold change at 10 µM | 65,000 tested, under 10 active;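 active means at 10 µM dose, initial 340 nm absorbance at least 2 fold that of control wells; inactive means change under 2 fold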;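 further: initial absorbance extrapolated from kinetic A340 decline of NADH oxidation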
An asterisk follows results filed as active; i = inactive; ? = inconclusive; . = not tested or not shown; + = active, no number; [ ] = remark or other dose.

SMILES	NADH coupling	DPM-DC inhibit	Spn MK inh	PMK inhibit	Autofluor 339	Abs 340nm
C=CCn1c(=N)c(C(=O)OCC)cc2c(=O)n3cccc(C)c3nc21	0%	.	0	0	2.3*	1.1
CCCC(=O)Nc1cccc(-c2nc3ccccc3o2)c1	2%	i	5	2	1.1	1.1
CCc1cc2c(NCCN3CCCCC3)ncnc2s1	9%	i	2	24	1.1	1
COc1cc(-n2c3nc4ccccc4nc3c3c(=O)n(Cc4ccco4)cnc32)cc(OC)c1OC	0%	i	0	0	1.1	1
COc1cc2c(C#N)c(N3CCCCC3)nc(N)c2c(N)n1	5%	.	1	9	5.1*	1.1
Cc1cccc2[nH]c3c(=O)n(CCN4CCNCC4)cnc3c12	14%	i	10	10	2.5*	1
COc1cc(CNCc2ccc(OC)c(OC)c2OC)cc(OC)c1	17%	i	51*	0	1.1	1.1
CCn1cc(C(=O)OCC(=O)N(C)C2CCS(=O)(=O)C2)c(=O)c2ccc(C)nc21 (configuration not stated)	10%	i	5	19	0.95	1
C=CCSC1=C(C#N)C(c2cccc(OC)c2)CC(=O)N1 (configuration not stated)	7%	i	15	6	1.1	1
CCc1cc(=O)oc2cc(OCc3nn[nH]n3)ccc12	11%	i	6	11	3*	1.1
O=C(c1cc2ccccc2oc1=O)N1CCN(c2ccc(N3CCOCC3)nn2)CC1	1%	i	1	0	1.1	1
CCOC(=O)c1cc2c(=O)n3cccc(C)c3nc2n(CCc2ccccc2)c1=N	3%	+[fluoresces]	4	5	2.3*	0.98
COc1cc(C2C(C#N)=C(C)NC3=C2C(=O)CC(C)(C)C3)ccc1OCCO (configuration not stated)	5%	i	4	12	1.3	1.1
Cn1c(=O)c2c(-c3ccccc3)n(N3CCOCC3)cc2n(C)c1=O	7%	i	14	6	1.3	1
CC(C)CC(=O)Nc1ccc2oc(-c3cccnc3)nc2c1	4%	.	8	0	2.2*	1.1
CC(C)Cn1c(=O)c(C2=NS(=O)(=O)c3ccccc3N2)c(O)c2ccccc21	5%	.	19	13	1.9	1
CCOC(=O)c1ccccc1NC1CC(=O)N(c2ccccc2C)C1=O (configuration not stated)	4%	.	4	17	3.3*	1
CC(=O)C(C)Oc1cc(C)cc2oc(=O)c(C)c(C)c12 (configuration not stated)	6%	.	7	4	3.6*	1.1
COc1ccc(C2C(C(=O)N3CCOCC3)=C(C)NC3=C2C(=O)CC(C)(C)C3)c(OC)c1 (configuration not stated)	4%	.	4	3	4.8*	1.1
CN1CCN(CCNC(=O)c2cc3c(=O)n(C)c4ccccc4c3n2C)CC1	18%	+	3	14	1.8	1.1
O=C(Nc1ccc(-c2nnc(-c3ccccc3)o2)cc1)C(F)(F)F	7%	i	4	0	1.7	1.1
c1cnc(Oc2ccc(-c3nnco3)cc2)cn1	2%	i	0	5	1.1	1
CC1Cc2nc(SCC(=O)OCc3ccccc3)n(C)c(=O)c2S1 (configuration not stated)	3%	i	0	9	1.1	1.1
COCCN1Cc2cccc(C(=O)Nc3ccc(S(=O)(=O)N4CCCCCC4)cc3)c2C1=O	11%	i	9	22	1.4	0.99
COc1ccc(C2CC(c3cccc(C)c3)n3nc(N)nc3N2)cc1 (configuration not stated)	40%	+	6	15	0.14	1.1
SMILES	NADH coupling	DPM-DC inhibit	Spn MK inh	PMK inhibit	Autofluor 339	Abs 340nm
CCOc1ccc(-c2nnc(-c3ccncc3)o2)cc1	20%	+	14	8	2*	1
CCC(=O)Nc1ccc(C(=O)c2ccccc2)cc1	2%	i	0	5	1.1	1
Cc1cc(C)cc(N(CC(=O)N2CCN(Cc3ccccc3)CC2)S(=O)(=O)c2c(C)noc2C)c1	0%	i	0	0	1	1
CCOC(=O)c1sc2nc(CC(=O)OC)nc(NCc3ccco3)c2c1C	10%	i	0	16	1.5	1.1
CCOc1ccc2[nH]c3c(N4CCN(c5ccccn5)CC4)ncnc3c2c1	3%	i	6	2	2.7*	1
CC(C)C1Oc2ccccc2N(CC(=O)NCCCN2C(C)CCCC2C)C1=O (configuration not stated)	18%	i	47*	8	1.2	1.1
COc1ccc(-c2cc3nc4n(c(=O)c3s2)CCC4)cc1	4%	.	6	9	3*	1
COC(=O)c1ccccc1NC(=O)c1ccc(-c2ccccc2F)o1	2%	.	6	10	2.2*	1
COc1ccc(CNc2oc(COc3ccc(Cl)cc3)nc2C#N)cc1	2%	i	7	0	1.1	1
CC1(C)Cc2ccccc2-c2nc(NCCO)n(-c3ccccc3)c(=O)c21	6%	.	7	5	2.2*	1.1
N#Cc1c(N)nc2c(c1-c1ccncc1)CCCCC2	5%	i	8	15	1.5	1
O=c1c2ccccc2nc2n1CCC2	?	i	86*	23	1.1	1
c1coc(-c2nc(-c3ccco3)c(-c3ccco3)nc2-c2ccco2)c1	16%	.	16	16	2.2*	1.1
CCC(C)(C)n1nnnc1CN(Cc1ccco1)Cc1cc2cc3c(cc2[nH]c1=O)OCO3	8%	.	7	8	3.5*	1.1
Cc1cc(=O)oc(C)c1C(=O)NCCN1CCOCC1	1%	i	0	4	1.1	1.1
N#Cc1nc(-c2ccccc2F)oc1NCCN1CCOCC1	13%	.	5	20	2.1*	1.1
COc1ccc(NC(=O)Cn2nnc(-c3ccccc3NC(=O)c3cccs3)n2)cc1	6%	.	0	12	3.5*	1.1
Cc1ccc(C(C(=O)NC2CCCC2)N(Cc2cccnc2)C(=O)c2snc(C(N)=O)c2N)o1 (configuration not stated)	13%	i	9	7	2.6*	1.1
O=S1(=O)N=C(Nc2ccc(O)c(CN3CCCCC3)c2)c2ccccc21	7%	i	9	11	0.98	1.1
Cc1ccc2c(c1)c1cccc3c1n2CCN3CCC(N)=O	11%	.	7	14	2.2*	1.1
C=C(C)c1cccc(C(C)(C)NC(=O)Nc2ccc3[nH]c(=O)[nH]c3c2)c1	2%	i	0	5	1.1	1
CC(=O)NCCn1c(SCc2ccccc2F)nc2ccccc2c1=O	5%	i	2	13	1.1	1.1
Cc1c2c(nc3c(C(=O)NC4CCCCC4C)cnn13)CCCC2 (configuration not stated)	16%	.	3	29*	4.4*	1
CSc1ccccc1NC(=O)c1cc(CC(C)C)on1	6%	i	16	2	0.9	1
